Shown are actives, neighbours in structure and some others; about 10% of the full set was active somewhere.
HPGD inh – blocks human HPGD enzyme activity; P15428; purified HPGD, NADH fluorescence kinetic, PGE2 substrate; Potency, µM, inactives show at the highest dose activity change, negative = inhibition, actives largely listed as inhibitors; 4.3% of 150,000 active; active = well fitted inhibition curve with a large enough effect, not every such curve was filed as active; inconclusive = small, poorly fitted or top-dose-only effect, or another doubt; inactive = no such curve, though single readings can be large or run the other way; note: potency is the fitted concentration of half-maximal effect
Target sequence (P15428 whole entry, looked up): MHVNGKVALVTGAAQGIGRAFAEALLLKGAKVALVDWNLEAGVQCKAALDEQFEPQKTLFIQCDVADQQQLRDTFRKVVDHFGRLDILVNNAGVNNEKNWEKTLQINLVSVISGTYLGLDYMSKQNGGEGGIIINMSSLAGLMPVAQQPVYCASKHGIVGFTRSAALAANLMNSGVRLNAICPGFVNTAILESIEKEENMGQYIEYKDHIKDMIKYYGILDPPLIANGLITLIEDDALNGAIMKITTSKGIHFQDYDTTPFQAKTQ
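NADH formation kinetics: reaction with 30 uM PGE2 and 1 mM NAD+ (final), 20 nM enzyme, Tris-HCl pH 8 with Tween 20, after 15 min compound preincubation at room temperature. Fluorescence change, last versus first of five reads.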
ALDH1A1 inh – blocks purified human ALDH1A1 activity. AID 1030. Purified ALDH1A1, NADH fluorescence, propionaldehyde substrate. 7.3% of 220,000 active. Potency, µM (series often up to 75.3 µM), without a hit: at the highest dose activity, negative = inhibition, most hits filed as inhibitors; active = well fitted inhibition curve with a large enough effect, not every such curve was filed as active; inconclusive = small, poorly fitted or top-dose-only effect, or another doubt; inactive = no such curve, though single readings can be large or run the other way;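 note: potency is the fitted concentration of half-maximal effect; plate controls were no enzyme wells and a reference inhibitor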
12-hLO inh – blocks human 12-lipoxygenase activity; P18054; purified 12-hLO, xylenol orange hydroperoxide absorbance; Potency, µM (top dose mostly 57.1 µM), without a hit: at the highest dose activity change, negative = inhibition, hits mostly inhibitors; 0.12% of 150,000 active; note: potency is the fitted concentration of half-maximal effect; nearly all actives have a fitted effect of over 55% in size
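150 nM 12hLO, 25 mM Hepes pH 7.0 + 0.01% Triton X-100; cpd preinc 15 min RT; 40 uM arachidonic acid, 30 min RT; Fe-XO 30 min; A573/A405 ratio as read-out.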
aGal spleen mod – inhibits or activates alpha-galactosidase in human spleen homogenate; P06280; human spleen homogenate, 4MU-alpha-Gal fluorescence, 40 min; Potency, µM (titrated, usually from 80 µM), for inactives: top-dose activity change, negative = inhibition, hits mostly inhibitors; 0.008% of 240,000 active; AID 2107;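 note: potency is the fitted concentration of half-maximal effect; 0% = enzyme with vehicle and -100% = no enzyme basal signal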
Target sequence (P06280 32-429 limits assumed): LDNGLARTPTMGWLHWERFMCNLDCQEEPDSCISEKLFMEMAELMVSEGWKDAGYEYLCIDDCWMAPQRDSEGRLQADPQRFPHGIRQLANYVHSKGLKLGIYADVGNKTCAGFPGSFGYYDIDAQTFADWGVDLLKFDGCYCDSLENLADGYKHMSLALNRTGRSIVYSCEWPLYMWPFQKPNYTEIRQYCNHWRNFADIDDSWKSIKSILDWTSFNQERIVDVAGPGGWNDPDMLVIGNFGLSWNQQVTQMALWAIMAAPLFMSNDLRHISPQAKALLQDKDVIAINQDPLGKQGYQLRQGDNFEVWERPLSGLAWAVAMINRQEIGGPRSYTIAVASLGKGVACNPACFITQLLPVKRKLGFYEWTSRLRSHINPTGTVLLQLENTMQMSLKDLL
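Human spleen homogenate (1 ug) as enzyme source, 4-methylumbelliferyl-alpha-D-galactopyranoside 1 mM final, citrate/phosphate pH 5.0 with 0.01% Tween-20. Compounds 40 min at 37C, NaOH/glycine stop; fluorescence Ex 365/Em 440, Hill-fit AC50.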
GLA inh pH 4.5 – inhibitors of human alpha-galactosidase A at pH 4.5. P06280. purified enzyme, 4-MU-alpha-Gal fluorescence, pH 4.5. activity change, negative = inhibition, % at 105 µM. 230,000 tested, under 10 active. AID 1467;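 note: 0% = full activity with enzyme and -100% = basal without enzyme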
PNC assembly inh – blocks assembly of the perinucleolar compartment | PC3M PTB-GFP, PNC prevalence imaging, 16 h; hits give low values | activity change (PNC), negative = inhibition, % at 10 µM | 3.1% of 140,000 active;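 active = readout at or below -70, meaning at least 70% loss of cells showing the perinucleolar compartment, a nuclear body marking cancer cells; inconclusive = readout between -30 and a set limit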;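 note: plate controls were DMSO wells for no effect and camptothecin positive control wells for full effect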
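Read-out is percentage of cells bearing a perinucleolar compartment, from automated 20x imaging of fixed, Hoechst-stained PC3M PTB-GFP cells. Cells were seeded 4 h, then exposed 16 h to compound (23 nl of library stock) in duplicate plates.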
* marks the source's active call; other numbers are inactive results; ? = inconclusive; / = not tested or not shown; [ ] = remark or other dose. Unless noted, calls come from the whole dose curve; as a rule, active = well fitted curve in the direction sought with a large enough effect; inconclusive = small, poorly fitted or top-dose-only effect, or another doubt; inactive = no such curve, though single readings can be large; an effect the other way counts as inactive or inconclusive. Unless noted, % is set by controls: 0 for no effect and ±100 for the full control effect.

SMILES | HPGD inh | ALDH1A1 inh | 12-hLO inh | aGal spleen mod | GLA inh pH 4.5 | PNC assembly inh
Cc1cccc(-c2nnc(SCC(=O)C(C)(C)C)n2C)c1 | / | 11.2µM* | / | -9.0% | 2.1 | /
CCOC(=O)Cn1c(=N)n(CCOc2cccc(C)c2)c2ccccc21 | -0.9% | 6.3% | 0.2% | -0.5% | -4.2 | -97.1*
CCN(C)Cc1c(C(=O)N2CCc3ccccc3C2)nc2ccc(Cl)cn12 | / | -15.2% | / | -0.9% | 4.7 | /
Cc1cc(NC(=O)CSc2n[nH]c(-c3cccs3)n2)no1 | 14.1µM* | 5.3% | -1.5% | -3.1% | -0.5 | ?
O=C1CC(N2CCN(c3ccccc3Cl)CC2)C(=O)N1c1ccc(F)cc1 (stereo not given) | -4.7% | -5.6% | -5.5% | 15.3% | 1.2 | ?
O=S(=O)(O)CCCc1cccc2ccccc12 | -3.8% | -0.8%[13.5 µM] | 1.3%[11.4 µM] | / | / | /
C[C@@](O)(/C=C/[C@H]1CC=CC(=O)O1)[C@@H](C[C@@H](O)\C=C/C=C\C=C\CO)OP(=O)(O)O | -0.3% | 5.6%[13.5 µM] | -1.4%[0.00818 µM] | -4.0%[17.5 µM] | -5.0 | /
COc1ccc(N2C(=O)CC(N3CCN(C4CCc5ccccc5C4)CC3)C2=O)cc1 (stereo not given) | -3.4% | ? | -0.6% | 1.8% | 4.5 | -121.3*
O=C1CC(N2CCCCCC2)C(=O)N1c1ccc(F)cc1 (stereo not given) | / | 12.6µM* | / | 4.1% | -12.5 | /
COc1ccc(N2CCn3c2nc2c3c(=O)n(CCCc3ccccc3)c(=O)n2C)c(OC)c1 | -29.1% | 20µM* | -4.7% | 2.7% | -9.1 | 18.4
CCCCCCCCCCCCCCCCCCCCCCO | -4.4% | 0.8% | 1.4%[0.00818 µM] | 5.4% | -5.9 | /
CCOc1ccc(NC(=O)CSc2nnc(-c3ccccn3)n2N)cc1 | -15.0% | 11.2µM* | -3.9% | 5.8% | 0.1 | ?
O=S(=O)(Nc1ccc(Cc2ccncc2)cc1)c1ccc(Cl)c(Cl)c1 | -4.7% | 8.0% | 2.5% | 7.2% | 0.1 | 1.6
CC(C)(C)OC(=O)[C@H](C1N[C@@H](C(=O)O)C(C)(C)S1)N1C(=O)c2ccccc2C1=O (stereo not given in full) | -1.4% | 3.4%[13.5 µM] | / | / | / | /
CCOC(=O)NC(O)C(=O)c1ccc(F)cc1 (stereo not given) | / | 22.4µM* | / | 2.7% | 4.1 | /
COc1ncc2nc(-c3ccccc3)c(=O)n(C)c2n1 | / | ? | / | 5.6% | / | /
CC(C)(C)NC(=O)c1ccc2c(c1)N(CC(=O)N1CCN(c3ccccc3F)CC1)C(=O)C(C)(C)O2 | -6.3% | 14.1µM* | -1.3% | 2.8% | -0.6 | 24.0
Cn1c(CSCc2ccc(Cl)c(Cl)c2)n[nH]c1=S | -26.4% | -11.2% | 0.2% | -0.3% | -4.8 | 56.9
CC(Sc1nnc2ccccn12)C(=O)Nc1ncc(Cl)cc1Cl (stereo not given) | -10.0% | 4.0% | 4.0% | -14.6% | 3.4 | ?
O=C(/C=C/c1ccc(Cl)cc1)NCc1cccs1 | -18.7% | 0.8% | -1.9% | 4.2% | 3.1 | ?
CC(=O)OC[C@@H]1O[C@H](C/C=N\O[C@@H](C)CN2CCCCc3nc(C)c(C)cc32)C=C[C@@H]1OC(C)=O | / | -7.5%[13.5 µM] | / | -1.9%[17.5 µM] | / | /
CCOC(=O)c1c(C)c(C(=O)NCc2ccco2)c(C)n1C | / | -9.7% | / | 6.2% | ? | /
CCCn1c(C)nc2c(N3CCOCC3)nc(C)nc21 | -3.7% | -1.2% | -1.2% | -2.6% | 0.8 | /
COc1ccccc1NNC(=O)c1cccnc1Oc1ccccc1 | / | 14.1µM* | / | -0.7% | 1.2 | /
CC(C)CN1CCc2nc(-c3ccccc3)c3c(c2CC1)COC(C)C3 (stereo not given) | / | 9.4%[13.5 µM] | / | 8.5%[17.5 µM] | / | /
SMILES | HPGD inh | ALDH1A1 inh | 12-hLO inh | aGal spleen mod | GLA inh pH 4.5 | PNC assembly inh
Oc1c(Cl)cc(CN(Cc2cc(Cl)c(O)c(Cl)c2)C2CCCCC2)cc1Cl | -2.6% | 4.8%[13.5 µM] | 1.8%[11.4 µM] | / | / | /
CC(=O)NCCNc1ncnc2ccc(-c3ccccc3C#N)cc12 | / | ? | / | 1.2% | / | /
CCCOc1ccc([N+](=O)[O-])c(N)c1 | -12.8% | -2.1% | -1.0% | 6.5% | -5.7 | 31.9
COc1ccc2oc(-c3ccc(O)cc3)cc(=O)c2c1 | ? | ? | 1.5% | -12.0% | -8.1 | /
Cc1nn(-c2ccccc2Cl)c(Cl)c1/C=N/Nc1cccc(C(=O)O)c1 | 12.6µM* | ? | -6.3% | 6.4% | -3.8 | -23.3
O=C(COC(=O)C1CCN(S(=O)(=O)c2cccc3cccnc23)CC1)c1ccc([N+](=O)[O-])cc1 | -6.0% | 6.31µM* | 8.0% | 3.4% | -5.8 | -26.5
O=C(OCc1nnc(-c2ccccc2)o1)c1ccco1 | 8.91µM* | ? | -2.0% | 26.4% | -9.6 | -5.5
Cc1c[nH]c(=O)n(CCCN2CCN(c3ccccc3OCC(F)(F)F)CC2)c1=O | -1.6% | 3.8% | -3.7% | -7.4% | 4.2 | /
COc1ccc(C(=O)C[n+]2ccc3c(c2)nnn3-c2ccccc2)cc1 | / | -16.1% | / | 11.3% | -8.3 | /
O=C1N=C(N2CCOCC2)S/C1=C/c1ccc(-c2ccc(F)cc2)o1 | / | -1.1% | / | -7.0% | -25.4 | /
Cc1cc2nc(CCN(C(=S)NCC(C)C)C3CCCC3)[nH]c2cc1C | -5.3% | -15.9% | ? | -5.5% | -1.8 | 11.9
Cc1ccc(C(=O)CSc2nsc(C)c2C#N)cc1 | 22.4µM* | ? | -4.8% | 2.7% | -1.5 | 52.5
C/C(Cl)=C\CSc1nnc2n(N)c(=O)c3ccccc3n12 | -18.4% | 17.8µM* | 4.1% | 11.6% | -1.2 | -16.2
CCOc1ccc(S(=O)(=O)NCc2ccco2)c2ccccc12 | ? | 14.1µM* | ? | 5.8% | -4.8 | 11.9
N#CCC(=N)N1CCN(c2ccc(F)cc2)CC1 | / | 11.2µM* | / | 2.4% | -10.2 | /
O=S(=O)(c1ccc(Cl)c(NC(=S)N/N=C/c2ccc(O)cc2)c1)N1CCOCC1 | -27.3% | 10µM* | -16.1% | 3.2% | -4.6 | ?
O=C(NCc1ccco1)C(=O)N1CCCC1 | / | 12.9% | / | -2.1% | 0.1 | /
O=C(O)CSc1cc(C(=O)c2cc(F)ccc2O)cn2c(=O)c3c(-c4ccccc4)csc3nc12 | / | 7.94µM* | / | -4.6% | -10.1 | /
CC(C)c1ccc(CN(C(=O)C2COc3ccccc3O2)C2CCS(=O)(=O)C2)cc1 (stereo not given) | -14.3% | ? | -11.8% | -3.6% | -7.4 | 32.8
COC(=O)c1ccc2c(=O)n(CCN3CCOCC3)c(SCC(=O)C(C)(C)C)nc2c1 | -8.8% | 12.6µM* | 3.2% | 0.4% | -5.4 | 40.4
O=[N+]([O-])c1ccc(N2CCN(C(=S)Nc3ccccc3)CC2)cc1 | / | 1.41µM* | / | -0.5% | -2.1 | /

High-throughput results as filed in PubChem BioAssay.
